Here are results for 26 compounds from PubChem BioAssay AID1220 (Sanford-Burnham Center for Chemical Genomics, 2008).

Screen size: about 190,000 compounds; about 1,300 (0.68%) were called active. The list comes from a sample in which actives are over-represented; it also holds similar structures and randomly drawn compounds. Unmarked numbers belong to inactive results. No stated cut-off is given here; in the data, active means inhibition above about 50%; inactive means the rest.

One may read the inhibition as the change of the read-out against control, counted positive when it falls.

Sequence of Mannose-6-phosphate isomerase (Homo sapiens) (P34949 whole entry, looked up): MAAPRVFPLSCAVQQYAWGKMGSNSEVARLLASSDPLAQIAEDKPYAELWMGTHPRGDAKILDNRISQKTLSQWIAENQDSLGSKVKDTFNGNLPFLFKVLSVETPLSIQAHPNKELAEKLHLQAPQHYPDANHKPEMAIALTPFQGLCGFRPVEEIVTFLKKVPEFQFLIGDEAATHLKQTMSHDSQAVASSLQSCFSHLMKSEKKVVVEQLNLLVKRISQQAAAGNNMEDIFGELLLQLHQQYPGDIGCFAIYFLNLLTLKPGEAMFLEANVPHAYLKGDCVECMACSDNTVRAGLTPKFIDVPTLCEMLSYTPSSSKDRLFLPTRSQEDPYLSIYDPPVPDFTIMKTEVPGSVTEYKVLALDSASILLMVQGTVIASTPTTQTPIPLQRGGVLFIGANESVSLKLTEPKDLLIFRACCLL

This assay concerns the target Mannose-6-phosphate isomerase (Homo sapiens) (UniProt P34949). Nature of the assay: MPI inhibition at elevated mannose 6-phosphate – biochemical, fluorescence intensity, high mannose 6-phosphate, primary screen (AID 1220). Conditions: recombinant PMI enzyme, coupled fluorescence intensity; at 20 µM; hits give high values.
Take `Cc1ccccc1Nc1nnc(SCC(=O)NC(=O)Nc2ccc3c(c2)OCCO3)s1`: the inhibition is 3.7%.
The result for `CN(C)C(=S)SCC(=O)NCc1ccc(F)cc1` reads 10.8%; that for `COc1ccc(N)c2c1C(=O)c1ccccc1C2=O`, 23.8%.
The result for `CC(C)(C)C1CCc2c(sc(NC(=O)CSc3nnc(-c4ccccc4)o3)c2C#N)C1` (stereo unspecified) reads 15.1%.
The result for `Cc1csc(=Nc2c(C)n(C)n(-c3ccccc3)c2=O)n1-c1ccccc1` reads 5.3%; that for `Nc1cc(=O)[nH]c(SCC(=O)Nc2cccc(Cl)c2Cl)n1`, 4.4%; that for `Oc1c(C2=NCCNC(C(F)(F)F)=C2)ccc2ccccc12`, 54.4% (active).
With `O=C(O)C1=C[C@@H](c2ccc(Br)cc2)C[C@@H](OCc2ccc(CO)cc2)O1`, the inhibition is -16.7%.
The result for `O=C1C2C3C=CC(C3)C2C(=O)N1/N=C/c1ccc(-c2ccccc2[N+](=O)[O-])o1` (stereo unspecified) reads 51.5% (active).
The result for `O=C(CCN1C(=O)COc2ccccc21)NCCC1=CCCCC1` reads 19.9%; that for `CCN1C(=C(C#N)C#N)C=Cc2cc(C)ccc21`, 5.3%; that for `O=S1(=O)N=C(N2CCc3ccccc3C2)c2ccccc21`, -8.5%.
The result for `O=C(NCC1CCCO1)C(=O)NCC(c1ccco1)N1CCN(c2ccccc2)CC1` (stereo unspecified) reads -4.7%; that for `COc1cc2c(=O)c(-c3ccc(O)cc3)coc2cc1OC1OC(CO)C(O)C(O)C1O` (stereo unspecified), 12.9%; that for `COc1ccccc1N1CCN(Cc2ccc(OC)c(OC)c2OC)CC1`, -2.8%.
Take `COCCCNC(=S)Nc1cccc2ncccc12`: the inhibition is 54.4% (active).
The result for `Cc1cc(S(=O)(=O)Nc2ccc(F)cc2)c(C)s1` reads 5%; that for `CN(C)/N=C/c1c(O)ccc2ccccc12`, 26.9%; that for `CCC(=O)N1CCc2cc(S(=O)(=O)NC(Cc3ccccc3)C(=O)NC3CCCCC3)ccc21` (stereo unspecified), -11.2%.
The result for `CCOC(=O)CNC(=O)C1(c2ccccc2)CCCC1` reads 3.8%; that for `CC1CCCCC1N1CN=C(Nc2nc3ccccc3s2)NC1` (stereo unspecified), 8.2%; that for `CN(C)C(=O)C[n+]1cccc(/C=N/O)c1`, -5.5%.
The result for `CCOC(=O)c1sc2nc(CC(=O)OC)nc(N(C)CCc3ccccn3)c2c1C` reads -1.1%.
`COc1ccc(N2CCN(CCC3Oc4cc([N+](=O)[O-])ccc4NC3=O)CC2)cc1` (stereo unspecified): the inhibition was 38.8%.
The result for `CC1(c2ccc(Cl)cc2Cl)OCC(Cn2ccnc2)O1` (stereo unspecified) reads 3.5%.
The result for `O=C(O)CCn1c2c(c3ccccc31)CCCC2` reads 8.9%.
